Several values for one entry are separate records, joined by “and”; a condition that tells them apart may be missing. Equal entries are not always repeated. This is part of a sample that, as a whole, favours compounds with a hit. Of some 83,000 tested, about 20% had one in any assay.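 Growth was measured after 48 h exposure to one concentration of compound in 96-well plates. Values under 10 count as active.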 Activity calls are given as the source filed them.

Our source for the growth values is PubChem BioAssay (NCI).

What all share (experiment): NCI-60 one-dose screen, 48 h (100 = growth as untreated, 0 = no growth, -100 = all killed)
Holding throughout (conditions): 10 µM unless noted

For assay [1], the system named is SR leukemia.
Assay [2] concerns RPMI-8226 leukemia.
In assay [3] the test system is OVCAR-8 ovarian.
Assay [4] deals with OVCAR-5 ovarian.
Assay [5] concerns OVCAR-4 ovarian.
For assay [6], the system named is SK-OV-3 ovarian.
The test system of assay [7] is IGROV1 ovarian.
The test system of assay [8] is OVCAR-3 ovarian.
Assay [9] relates to HS 578T breast.
Assay [10] concerns NCI/ADR-RES ovarian.
Assay [11] relates to T-47D breast.
The test system of assay [12] is BT-549 breast.
In assay [13] the test system is MDA-MB-435 melanoma.
The subject of assay [14] is SW-620 colon.
In assay [15] the test system is MCF7 breast.
Assay [16] deals with HCT-116 colon.
The subject of assay [17] is HCC-2998 colon.
The test system of assay [18] is KM12 colon.

On to `CN(C)C(=N)N=C(N)N`, for which the growth was 133% (inactive) in assay [1]; 92.2% (inactive) in assay [2]; 105% (inactive) in assay [3]; 115% (inactive) and 114% (inactive) in assay [4]; 96.3% (inactive) and 112% (inactive) in assay [5]; 106% (inactive) and 110% (inactive) in assay [6]. Besides, the growth is 98.7% (inactive) and 128% (inactive) in [7]; 118% (inactive) and 113% (inactive) in [8]; 144% (inactive) in assay [9]; 105% (inactive) and 111% (inactive) in [10]; 90.5% (inactive) and 102% (inactive) in assay [11]; 80.2% (inactive) and 156% (inactive) in assay [12]. The growth in [13] was 109% (inactive) and 124% (inactive); in [14] it was 108% (inactive) and 105% (inactive); in assay [15], 96.7% (inactive) and 146% (inactive); in [16], 108% (inactive) and 98.3% (inactive); in [17], 115% (inactive); in assay [18], 100% (inactive) and 108% (inactive).

With `Cc1ccc(NC(=S)N/C=C(\c2ccccc2)S(=O)Cc2ccccc2)c(C)c1` (stereo not given), the growth is 96.5% (inactive) in assay [1]; 94% (inactive) in assay [2]; 99.2% (inactive) in assay [3]; 97% (inactive) in assay [4]; 91.3% (inactive) in [5]; 100% (inactive) in [6]. For the same compound, the growth in assay [7] is 112% (inactive); in assay [8], 106% (inactive); in assay [9], 94.8% (inactive); in assay [10], 105% (inactive); in [11], 77.4% (inactive); in assay [12], 99.3% (inactive). In addition, the growth in assay [13] is 97.9% (inactive); in assay [14], 98% (inactive); in [15], 90.3% (inactive); in assay [16], 100% (inactive); in assay [17] it was 105% (inactive); in assay [18] it was 102% (inactive).

Consider `CC1OS(=O)OC1C` (stereo not given), for which the growth in assay [1] was 93.5% (inactive); in assay [2] it was 105% (inactive) and 106% (inactive); in assay [3] it was 101% (inactive) and 97.9% (inactive); in [4], 102% (inactive) and 97.6% (inactive); in [5] it was 104% (inactive) and 100% (inactive); in assay [6], 99.6% (inactive) and 118% (inactive). Also, the growth in assay [7] was 105% (inactive); in assay [8] it was 103% (inactive) and 106% (inactive); in assay [9], 98.3% (inactive); in assay [10], 107% (inactive) and 99.7% (inactive); in [11] it was 93% (inactive); in [12], 105% (inactive) and 104% (inactive). Besides, the growth in assay [13] is 99.3% (inactive) and 101% (inactive); in assay [14], 105% (inactive) and 98.3% (inactive); in assay [15], 91.2% (inactive) and 93.9% (inactive); in [16] it was 105% (inactive) and 102% (inactive); in assay [17] it was 99.3% (inactive) and 118% (inactive); in assay [18], 107% (inactive) and 97.5% (inactive).

In the case of `CNc1ccc(Cl)cc1S(=O)(=O)c1ccccc1[N+](=O)[O-]`, the growth in assay [1] is 86.3% (inactive) and 88.2% (inactive); in assay [2] it was 87.3% (inactive); in [3], 105% (inactive); in assay [4] it was 90.2% (inactive) and 105% (inactive); in assay [5], 87.6% (inactive) and 60.6% (inactive); in assay [6] it was 120% (inactive) and 110% (inactive). The growth was 78.8% (inactive) and 104% (inactive) in assay [7]; 105% (inactive) and 104% (inactive) in assay [8]; 96.7% (inactive) in assay [9]; 36.7% (inactive) and 90.6% (inactive) in assay [10]; 85.5% (inactive) and 69.2% (inactive) in assay [11]; 79.5% (inactive) and 86.9% (inactive) in assay [12]. For the same compound, the growth in [13] is 49.6% (inactive) and 6.48% (active); in [14], 108% (inactive) and 105% (inactive); in assay [15], 94.3% (inactive) and 89.9% (inactive); in assay [17], 109% (inactive); in assay [18] it was 75% (inactive) and 95.3% (inactive).

As for `COC(=O)c1ccccc1Cl`, the growth was 96.4% (inactive) in [1]; 113% (inactive) in assay [2]; 102% (inactive) in [3]; 106% (inactive) in assay [4]; 103% (inactive) in assay [5]; 105% (inactive) in [6]. Besides, the growth in assay [7] was 105% (inactive); in assay [8] it was 105% (inactive); in [9], 108% (inactive); in assay [10] it was 109% (inactive); in assay [11], 94% (inactive); in [12], 98.4% (inactive). Besides, the growth in [13] is 103% (inactive); in assay [14], 103% (inactive); in assay [15], 99.6% (inactive); in assay [16], 100% (inactive); in assay [17], 105% (inactive); in assay [18], 101% (inactive).

Regarding `CCOC(C)=N`, the growth was 87.4% (inactive) in [1]; 92.7% (inactive) in [2]; 109% (inactive) in assay [3]; 102% (inactive) in assay [4]; 100% (inactive) in assay [5]; 97% (inactive) in assay [6]. For the same compound, the growth in assay [7] was 151% (inactive); in [8], 110% (inactive); in assay [9], 150% (inactive); in [10], 109% (inactive); in assay [11], 103% (inactive); in assay [12] it was 108% (inactive). For the same compound, the growth in assay [13] was 118% (inactive); in [14], 107% (inactive); in assay [15], 104% (inactive); in assay [16] it was 95.1% (inactive); in assay [17], 103% (inactive); in [18], 111% (inactive).

On to `O=c1[nH]c(=O)n(C2OC(CO)C(O)C2O)cc1I` (stereo not given), for which the growth in assay [1] is 96.1% (inactive) and 114% (inactive); in [2], 107% (inactive); in assay [3], 98.9% (inactive) and 95.7% (inactive); in assay [4], 107% (inactive) and 104% (inactive); in assay [5] it was 100% (inactive) and 102% (inactive); in assay [6] it was 110% (inactive) and 102% (inactive). The growth in assay [7] is 103% (inactive) and 106% (inactive); in [8] it was 117% (inactive) and 121% (inactive); in assay [9], 108% (inactive) and 98.3% (inactive); in assay [10], 109% (inactive) and 97.4% (inactive); in assay [11], 105% (inactive) and 100% (inactive); in [12], 143% (inactive) and 108% (inactive). The growth in [13] was 106% (inactive) and 95% (inactive); in [14], 101% (inactive); in assay [15] it was 89% (inactive) and 107% (inactive); in assay [17] it was 109% (inactive) and 95.8% (inactive); in assay [18] it was 109% (inactive) and 100% (inactive).

For the compound `S=c1ccc2ccccc2[nH]1`, the growth in assay [1] is 109% (inactive) and 97.3% (inactive); in assay [2], 109% (inactive) and 104% (inactive); in assay [3] it was 102% (inactive) and 98.6% (inactive); in [4], 102% (inactive) and 105% (inactive); in assay [5], 104% (inactive) and 108% (inactive); in assay [6], 97.9% (inactive) and 101% (inactive). Also, the growth was 104% (inactive) and 106% (inactive) in [7]; 114% (inactive) and 107% (inactive) in assay [8]; 97.7% (inactive) and 103% (inactive) in assay [9]; 107% (inactive) and 110% (inactive) in assay [10]; 90.1% (inactive) and 91.2% (inactive) in assay [11]; 100% (inactive) and 104% (inactive) in assay [12]. Also, the growth in assay [13] is 110% (inactive) and 104% (inactive); in [14], 106% (inactive) and 104% (inactive); in assay [15], 99.5% (inactive) and 103% (inactive); in [16], 95.9% (inactive) and 102% (inactive); in assay [17] it was 111% (inactive) and 107% (inactive); in assay [18], 106% (inactive) and 103% (inactive).

Turning to `CSc1nc(N)c(N)c(N)n1`, the growth was 90.8% (inactive) in [1]; 102% (inactive) in [2]; 103% (inactive) in [3]; 120% (inactive) in assay [4]; 103% (inactive) in assay [5]; 81.3% (inactive) in assay [6]. Besides, the growth in assay [7] was 108% (inactive); in assay [8] it was 113% (inactive); in [9], 111% (inactive); in [10], 110% (inactive); in assay [11], 97.2% (inactive); in assay [12], 101% (inactive). Besides, the growth in assay [13] was 112% (inactive); in assay [14], 104% (inactive); in [16], 86.5% (inactive); in [17] it was 109% (inactive); in assay [18], 104% (inactive).

Regarding `C(#CCN1CCOCC1)CCCN1CCOCC1`, the growth in [1] is 124% (inactive) and 109% (inactive); in assay [2], 112% (inactive); in [3] it was 105% (inactive) and 106% (inactive); in assay [4], 102% (inactive) and 82.7% (inactive); in [5], 102% (inactive); in assay [6], 104% (inactive) and 106% (inactive). Also, the growth in assay [7] was 116% (inactive) and 106% (inactive); in assay [8], 116% (inactive) and 111% (inactive); in assay [9] it was 112% (inactive) and 114% (inactive); in assay [10], 105% (inactive) and 104% (inactive); in assay [11], 105% (inactive) and 101% (inactive); in [12], 99.5% (inactive) and 53.3% (inactive). For the same compound, the growth in [13] was 102% (inactive) and 101% (inactive); in assay [14], 109% (inactive) and 106% (inactive); in assay [16], 105% (inactive) and 107% (inactive); in assay [17], 99.6% (inactive) and 98.9% (inactive); in assay [18] it was 105% (inactive) and 106% (inactive).

As for `CCN(CC)C(CC(=O)c1ccccc1)C(=O)c1ccccc1` (stereo not given), the growth in assay [1] is 29% (inactive); in assay [2] it was 86.5% (inactive); in assay [3], 96.6% (inactive); in [4] it was 113% (inactive); in assay [5] it was 93.3% (inactive); in [6], 114% (inactive). Further, the growth in assay [7] was 110% (inactive); in [8] it was 92.5% (inactive); in assay [9] it was 113% (inactive); in assay [10], 101% (inactive); in assay [11], 77.8% (inactive); in assay [12], 102% (inactive). The growth is 99.2% (inactive) in assay [13]; -7.93% (active) in [14]; 92% (inactive) in assay [16]; 108% (inactive) in assay [17]; 109% (inactive) in [18].

Regarding `Cc1cc(Cl)nc(Nc2ccccc2)n1`, the growth is 97.7% (inactive) in [1]; 117% (inactive) in [2]; 102% (inactive) in [3]; 103% (inactive) in [4]; 100% (inactive) in assay [5]; 102% (inactive) in assay [6]. In addition, the growth in [7] is 100% (inactive); in assay [8], 95.5% (inactive); in [9], 99.6% (inactive); in assay [10] it was 100% (inactive); in assay [11] it was 90.4% (inactive); in assay [12] it was 108% (inactive). Besides, the growth in assay [13] is 98% (inactive); in assay [14], 104% (inactive); in [15] it was 93.7% (inactive); in [17] it was 98.6% (inactive); in [18], 97.8% (inactive).
